Measured values taken from the supplement of paper PMC3334620.
Over roughly 33,000 sequences, “E-score (-0.5 to 0.5)” has its median near -0.043; the highest 2% begin near 0.37. Only a selection was taken, and the highest values are over-represented in it overall.

target: T1, Upc2 (UniProt Q12151); assay: PBM E-score (8-mer binding enrichment) (E-score (-0.5 to 0.5)); higher = stronger / more preferred TF binding; settings: protein concentration: 200 nM; construct: GST-full length
T1 sequence: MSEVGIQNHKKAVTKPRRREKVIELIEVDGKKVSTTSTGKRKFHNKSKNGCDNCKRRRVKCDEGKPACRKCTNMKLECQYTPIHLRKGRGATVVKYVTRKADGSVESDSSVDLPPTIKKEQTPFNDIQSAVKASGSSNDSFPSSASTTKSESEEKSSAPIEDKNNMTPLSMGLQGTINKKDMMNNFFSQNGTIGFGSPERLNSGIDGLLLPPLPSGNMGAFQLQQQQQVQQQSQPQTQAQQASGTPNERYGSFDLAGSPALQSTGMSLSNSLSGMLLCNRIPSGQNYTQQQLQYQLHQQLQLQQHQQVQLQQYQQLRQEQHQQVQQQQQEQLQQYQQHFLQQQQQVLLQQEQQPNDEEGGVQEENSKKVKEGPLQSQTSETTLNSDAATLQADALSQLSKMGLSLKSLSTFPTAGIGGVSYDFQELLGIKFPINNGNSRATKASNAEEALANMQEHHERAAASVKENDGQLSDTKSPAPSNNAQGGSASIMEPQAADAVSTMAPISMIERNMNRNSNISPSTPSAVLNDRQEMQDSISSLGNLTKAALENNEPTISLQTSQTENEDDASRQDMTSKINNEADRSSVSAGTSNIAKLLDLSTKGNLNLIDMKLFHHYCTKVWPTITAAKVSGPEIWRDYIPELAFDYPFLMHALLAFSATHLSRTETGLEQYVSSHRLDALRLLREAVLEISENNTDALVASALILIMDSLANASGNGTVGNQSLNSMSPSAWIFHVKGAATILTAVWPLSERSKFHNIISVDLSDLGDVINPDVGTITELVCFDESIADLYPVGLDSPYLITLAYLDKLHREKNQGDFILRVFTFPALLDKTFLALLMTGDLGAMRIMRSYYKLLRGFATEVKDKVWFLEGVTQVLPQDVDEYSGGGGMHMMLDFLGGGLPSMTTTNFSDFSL
Method: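 Universal 'all 10-mer' protein binding microarrays (Agilent AMADID 015681) probed with GST-tagged S. cerevisiae TFs (full-length or DBD) made by in vitro transcription/translation (PURExpress), about 100-200 nM. Bound TF was detected with fluorescent anti-GST. Each ungapped 8-mer (which stands for itself and its reverse complement) is scored by the PBM enrichment score (E-score), a modified Wilcoxon-Mann-Whitney statistic from -0.5 to +0.5, computed with the Universal PBM Analysis Suite. Scale: above 0.35 generally sequence-specific binding.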

Row | Sequence | PBM E-score
1 | CGATACGA | 0.464
2 | GCGTTCCA | 0.11
3 | CACGATCG | 0.125
4 | ATTACGAC | 0.348
5 | CTTTCTCA | 0.0661
6 | CGGTAAAC | 0.206
7 | GGTAACGA | 0.346
8 | GTGTCGCA | 0.0927
9 | CGCTCGTC | 0.127
10 | GCGGTACC | 0.0215
11 | ACGACAGT | 0.37
12 | CTGTTTAA | 0.0306
13 | GACGTAGA | 0.054
14 | CTTCTCGA | -0.187
15 | CGCGTAAA | 0.354
16 | GACGATAC | 0.124
17 | GAATCGTC | 0.052
18 | CTGTATAC | 0.281
19 | ACGAAAGG | 0.32
20 | GACCAATC | -0.117
21 | AAAGGTGT | 0.0174
22 | CGTTATAC | 0.367
23 | GACTCGAA | -0.194

Row | Sequence | PBM E-score
24 | ACGTATAA | 0.437
25 | ATACGGAA | 0.372
26 | AAAACGAC | 0.375
27 | AGATTGCT | -0.117
28 | CATCGATC | -0.0852
29 | CATACGGA | 0.365
30 | ATCGACAG | -0.0101
31 | GTATATAC | 0.395
32 | CGTTCGTC | 0.293
33 | TCATACAA | 0.0325
34 | GATTAGCC | 0.0747
35 | AGCTCGTC | 0.103
36 | CCTTGCGA | -0.195
37 | CCCATCGG | 0.0976
38 | AGCTCTCA | -0.214
39 | GTACGGAC | 0.35
40 | GTGAATAA | -0.0516
41 | GGAACGTA | 0.282
42 | CGCGTATA | 0.451
43 | CTACGAAC | 0.333
44 | CTATAATA | -0.055
45 | AGACGGCG | -0.0186
46 | GAACGACA | 0.437

Row | Sequence | PBM E-score
47 | GTATAAAC | 0.4
48 | GATTCACC | -0.129
49 | CCAATGGC | -0.226
50 | GGGTCAAC | -0.231
51 | AGAACGAC | 0.391
52 | CCGTATAC | 0.475
53 | GACAGTGA | -0.0168
54 | AGTTCAAG | 0.129
55 | CCTTGTCC | -0.205
56 | AACGTACC | 0.256
57 | GCACCGAA | 0.0996
58 | CGTAAAAA | 0.404
59 | CTACGATA | 0.31
60 | ACTAAGAA | -0.0494
61 | CGATTTGC | -0.0413
62 | ACAGCGCT | 0.128
63 | AACGTATC | 0.142
64 | GACGTAAA | 0.228
65 | CGGCATAG | -0.0559
66 | AAACGCTT | 0.156
67 | GTTACGAA | 0.409
68 | AGGTTCGG | 0.022
69 | AAAATGTC | 0.14

Row | Sequence | PBM E-score
70 | CCCGTAAC | 0.248
71 | CTAGGGAA | -0.179
72 | ACTTATTG | -0.116
73 | ATCGTAGA | 0.337
74 | CGTAAACG | 0.473
75 | CCTAGTGC | -0.199
76 | AGCATCCG | 0.106
77 | TACGACCA | 0.45
78 | CTCGGCGC | 0.069
79 | GCCGCGTA | 0.271
80 | ATCGTTTC | 0.401
81 | AGTGAGAG | -0.279
82 | ATTAGCCG | 0.0535
83 | AGATATGC | -0.186
84 | TACGTATA | 0.423
85 | TCATACCA | -0.0495
86 | GCACGTAC | 0.227
87 | AAACGTAC | 0.33
88 | GGTTTACA | -0.0166
89 | AAAACGAA | 0.283
